Compound in this assay: Nc1ncnc2c1ncn2[C@@H]1O[C@H](COP(=O)(O)OP(=O)(O)OP(=O)(O)O)[C@@H](O)[C@H]1O [adenosine 5'-triphosphate]
The assay can be described thus: log2 fold change of tryptic peptide abundance, ligand vs vehicle (limited proteolysis) (log2 ratio); higher = more trypsin-susceptible (destabilized). As to conditions: ligand concentration: 5 mM; sample: E. coli desalted lysate; replicate design: treated before aliquoting. On the procedure:
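HT-PELSA: desalted E. coli K-12 BW25113 lysate (with 12 mM MgCl2) incubated with 5 mM ATP (pH 7) or water for 30 min at 25 C, then a 4 min trypsin pulse at 22 C. Peptides were quantified by DIA-MS (4 replicates). Value is the peptide log2 fold change (treated/control); negative = stabilized. Scale: negative = ligand-stabilized region.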
Consider “UniProt P61517 (peptide sequence: DLDVTATNR, peptide start residue: 190)”, for which the log2 fold change turned out to be 0.547.
Next, “UniProt P77544 (peptide sequence: QIQAWLR, peptide start residue: 104)”: 0.878.
Next, “UniProt P02916 (peptide sequence: ETTAQPEGER, peptide start residue: 161)”: 0.465; “UniProt P07604 (peptide sequence: YAWPGNVR, peptide start residue: 410)”: -1.06.
Next, “UniProt P24192 (peptide sequence: PAPQQVCDDPR, peptide start residue: 310)”: -0.597; “UniProt P09546 (peptide sequence: IYAPVGTHETLLAYLVRR, peptide start residue: 539)”: 0.991; “UniProt P77522 (peptide sequence: IMPTATNAR, peptide start residue: 392)”: 1.07.
Take “UniProt P76196 (peptide sequence: VVEQLLAMR, peptide start residue: 47)”: the log2 fold change is -0.864.
For “UniProt P08956 (peptide sequence: ITGDADKDAR, peptide start residue: 763)” the value was -3.68; for “UniProt P0A8Y3 (peptide sequence: VVVLSNTNR, peptide start residue: 103)”, 0.564.
Next, “UniProt P31680 (peptide sequence: LMSEHHPDKLVAK, peptide start residue: 228)”: -0.381; “UniProt P39187 (peptide sequence: VLQHIAGR, peptide start residue: 63)”: 0.842; “UniProt P25535 (peptide sequence: LADTLPGVKPQLIR, peptide start residue: 374)”: 0.527.
For “UniProt P07014 (peptide sequence: IVIRPLPGLPVIR, peptide start residue: 89)” the value was 0.248; for “UniProt P67910 (peptide sequence: YFNVYGPR, peptide start residue: 167)”, -0.736.
For the target “UniProt P25524 (peptide sequence: EYGVESLHK, peptide start residue: 192)”, the log2 fold change was -0.706.
On to “UniProt P37339 (peptide sequence: AFCDQNGIR, peptide start residue: 75)”, for which the log2 fold change stood at 0.681.
On to “UniProt P10423 (peptide sequence: KSWHNVTGSTVIAAHEGK, peptide start residue: 90)”, for which the log2 fold change is -0.451.
For “UniProt P33599 (peptide sequence: QDLEMEALTFKPEEWGMKR, peptide start residue: 186)” the value was -1.6; for “UniProt P07862 (peptide sequence: AWTTLGCK, peptide start residue: 244)”, -0.633; for “UniProt P07109 (peptide sequence: YGEHEVLK, peptide start residue: 15)”, -1.13.
Next, “UniProt P0A800 (peptide sequence: IGNRFDLVLVAAR, peptide start residue: 13)”: -0.922.
On to “UniProt P39099 (peptide sequence: SRIATTEPGTK, peptide start residue: 330)”, for which the log2 fold change was 0.877.
In the case of “UniProt P21170 (peptide sequence: TLLTQFR, peptide start residue: 619)”, the log2 fold change came to 0.611.
On to “UniProt P37194 (peptide sequence: GNNQPDIQK, peptide start residue: 28)”, for which the log2 fold change was 0.489.
For “UniProt P0AEE1 (peptide sequence: AIELKGHK, peptide start residue: 121)” the value was 0.899.
Consider “UniProt P32053 (peptide sequence: AFEKPQKK, peptide start residue: 202)”, for which the log2 fold change was -0.721.
For “UniProt P09980 (peptide sequence: AANILIANNPHVFEKR, peptide start residue: 286)” the value was -3.41; for “UniProt P13458 (peptide sequence: NQPDGNLQVPR, peptide start residue: 103)”, -0.895; for “UniProt P31554 (peptide sequence: GNIMWENEFR, peptide start residue: 268)”, -0.46.
With “UniProt P76562 (peptide sequence: EHYRLRR, peptide start residue: 544)”, the log2 fold change was 0.855.
For “UniProt P00960 (peptide sequence: AVAEAYYASREALGFPMCNKDK, peptide start residue: 282)” the value was 0.93; for “UniProt P0A9K7 (peptide sequence: HVGGDELDKLLAGK, peptide start residue: 224)”, -0.493.
For “UniProt P37051 (peptide sequence: TICPDQK, peptide start residue: 11)” the value was -0.377; for “UniProt P16525 (peptide sequence: TTFEHIVTVESELPTAAR, peptide start residue: 122)”, 0.318; for “UniProt P52061 (peptide sequence: FHCVLVYLR, peptide start residue: 118)”, -0.642.
As for “UniProt P76014 (peptide sequence: EIGDADHGLNMNR, peptide start residue: 32)”, the log2 fold change is -2.08.
For “UniProt P39208 (peptide sequence: RAGHFMPVALLK, peptide start residue: 119)” the value was -1.52; for “UniProt P45523 (peptide sequence: GTLIDGKEFDNSYTR, peptide start residue: 173)”, 0.527.
For “UniProt P38051 (peptide sequence: QAQQLGEWLMADDKNQR, peptide start residue: 267)” the value was -0.448.

The record behind these values is the supplement of paper PMC12819154, “High-throughput peptide-centric local stability assay extends protein–ligand identification to membrane proteins, tissues and bacteria” (Nature Structural & Molecular Biology, 2025).
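Further: lysate desalted by size exclusion to strip endogenous ATP, peptide intensities built from DIA-NN precursor signals, and peptides missing any value discarded before comparison.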
